Of roughly 7,900 targets only a part is listed; those with a hit were picked by preference. About 0.6% of all pairs of compound and target were hits. A number with no mark means an inactive call.

Sequence of UniProt Q9HAW4 (Q9HAW4 whole entry, looked up): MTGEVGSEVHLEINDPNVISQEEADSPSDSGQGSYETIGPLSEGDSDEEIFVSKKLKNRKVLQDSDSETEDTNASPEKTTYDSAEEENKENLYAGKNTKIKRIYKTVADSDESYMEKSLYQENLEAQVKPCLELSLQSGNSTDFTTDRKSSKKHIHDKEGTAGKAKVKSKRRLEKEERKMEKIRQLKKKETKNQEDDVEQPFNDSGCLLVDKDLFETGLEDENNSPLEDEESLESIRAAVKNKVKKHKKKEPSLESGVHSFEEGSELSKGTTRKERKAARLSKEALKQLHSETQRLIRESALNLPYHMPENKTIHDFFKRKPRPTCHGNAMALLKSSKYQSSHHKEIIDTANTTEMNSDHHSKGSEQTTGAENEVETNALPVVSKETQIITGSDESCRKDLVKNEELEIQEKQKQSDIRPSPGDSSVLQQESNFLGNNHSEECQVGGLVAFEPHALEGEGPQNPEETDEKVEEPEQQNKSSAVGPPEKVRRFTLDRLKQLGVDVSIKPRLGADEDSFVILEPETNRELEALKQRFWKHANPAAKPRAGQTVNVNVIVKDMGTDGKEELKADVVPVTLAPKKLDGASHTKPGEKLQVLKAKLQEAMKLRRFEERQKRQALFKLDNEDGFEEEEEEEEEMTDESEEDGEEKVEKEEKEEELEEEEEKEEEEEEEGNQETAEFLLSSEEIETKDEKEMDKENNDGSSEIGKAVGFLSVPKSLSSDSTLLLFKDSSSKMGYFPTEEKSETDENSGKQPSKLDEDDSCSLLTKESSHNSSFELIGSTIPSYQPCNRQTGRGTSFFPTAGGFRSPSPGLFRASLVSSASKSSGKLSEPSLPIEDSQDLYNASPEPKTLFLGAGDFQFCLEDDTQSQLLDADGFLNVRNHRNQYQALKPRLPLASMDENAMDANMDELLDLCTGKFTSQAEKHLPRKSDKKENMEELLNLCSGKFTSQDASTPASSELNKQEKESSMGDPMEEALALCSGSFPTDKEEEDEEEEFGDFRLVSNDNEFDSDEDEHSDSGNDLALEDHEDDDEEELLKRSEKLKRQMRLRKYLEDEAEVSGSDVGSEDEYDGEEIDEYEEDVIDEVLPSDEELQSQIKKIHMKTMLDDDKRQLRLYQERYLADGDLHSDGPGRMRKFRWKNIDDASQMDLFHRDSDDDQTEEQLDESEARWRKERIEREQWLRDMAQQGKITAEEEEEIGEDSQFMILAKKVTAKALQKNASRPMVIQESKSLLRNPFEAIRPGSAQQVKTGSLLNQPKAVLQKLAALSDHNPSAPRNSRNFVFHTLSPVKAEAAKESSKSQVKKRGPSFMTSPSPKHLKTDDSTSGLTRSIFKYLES
Sequence of UniProt P14635 (P14635 whole entry, looked up): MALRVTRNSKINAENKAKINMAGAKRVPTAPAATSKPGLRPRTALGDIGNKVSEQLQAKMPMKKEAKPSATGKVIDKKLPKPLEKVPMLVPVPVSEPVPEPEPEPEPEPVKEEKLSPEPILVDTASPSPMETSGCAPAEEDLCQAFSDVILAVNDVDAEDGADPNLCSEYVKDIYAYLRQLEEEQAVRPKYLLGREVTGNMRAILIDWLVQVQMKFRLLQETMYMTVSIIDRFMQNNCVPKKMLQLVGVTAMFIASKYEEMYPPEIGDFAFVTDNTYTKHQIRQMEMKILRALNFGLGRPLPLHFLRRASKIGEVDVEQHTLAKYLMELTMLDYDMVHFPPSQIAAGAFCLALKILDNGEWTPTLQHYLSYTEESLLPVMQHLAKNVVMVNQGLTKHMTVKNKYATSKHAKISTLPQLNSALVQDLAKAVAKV
Sequence of UniProt Q96LT7 (Q96LT7 whole entry, looked up): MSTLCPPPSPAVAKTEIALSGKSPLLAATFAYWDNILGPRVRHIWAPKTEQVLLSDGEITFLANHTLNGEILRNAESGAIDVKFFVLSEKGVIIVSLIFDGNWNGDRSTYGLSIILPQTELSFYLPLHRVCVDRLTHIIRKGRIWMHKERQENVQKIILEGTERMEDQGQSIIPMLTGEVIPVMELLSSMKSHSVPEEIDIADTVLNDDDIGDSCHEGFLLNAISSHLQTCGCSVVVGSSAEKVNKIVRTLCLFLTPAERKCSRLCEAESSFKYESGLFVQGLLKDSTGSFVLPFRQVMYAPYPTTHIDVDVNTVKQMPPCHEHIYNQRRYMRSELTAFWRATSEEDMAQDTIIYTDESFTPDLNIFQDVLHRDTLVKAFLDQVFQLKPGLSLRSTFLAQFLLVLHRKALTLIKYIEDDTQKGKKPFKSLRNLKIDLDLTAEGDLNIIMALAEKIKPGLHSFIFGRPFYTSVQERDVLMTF
Sequence of UniProt Q96GQ5 (Q96GQ5 whole entry, looked up): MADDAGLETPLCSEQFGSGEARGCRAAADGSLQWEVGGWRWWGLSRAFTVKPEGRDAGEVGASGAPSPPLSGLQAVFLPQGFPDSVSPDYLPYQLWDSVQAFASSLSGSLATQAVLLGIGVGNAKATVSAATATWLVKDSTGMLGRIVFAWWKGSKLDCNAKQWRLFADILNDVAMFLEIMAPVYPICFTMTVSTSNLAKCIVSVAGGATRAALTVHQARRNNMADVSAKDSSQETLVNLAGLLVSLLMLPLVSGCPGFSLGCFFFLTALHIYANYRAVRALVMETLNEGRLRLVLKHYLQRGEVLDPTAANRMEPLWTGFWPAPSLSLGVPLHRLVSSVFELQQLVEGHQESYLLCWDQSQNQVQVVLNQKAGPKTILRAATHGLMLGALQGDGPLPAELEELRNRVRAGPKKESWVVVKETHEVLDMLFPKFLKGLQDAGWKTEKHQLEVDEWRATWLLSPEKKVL
Sequence of UniProt Q96JM3 (Q96JM3 whole entry, looked up): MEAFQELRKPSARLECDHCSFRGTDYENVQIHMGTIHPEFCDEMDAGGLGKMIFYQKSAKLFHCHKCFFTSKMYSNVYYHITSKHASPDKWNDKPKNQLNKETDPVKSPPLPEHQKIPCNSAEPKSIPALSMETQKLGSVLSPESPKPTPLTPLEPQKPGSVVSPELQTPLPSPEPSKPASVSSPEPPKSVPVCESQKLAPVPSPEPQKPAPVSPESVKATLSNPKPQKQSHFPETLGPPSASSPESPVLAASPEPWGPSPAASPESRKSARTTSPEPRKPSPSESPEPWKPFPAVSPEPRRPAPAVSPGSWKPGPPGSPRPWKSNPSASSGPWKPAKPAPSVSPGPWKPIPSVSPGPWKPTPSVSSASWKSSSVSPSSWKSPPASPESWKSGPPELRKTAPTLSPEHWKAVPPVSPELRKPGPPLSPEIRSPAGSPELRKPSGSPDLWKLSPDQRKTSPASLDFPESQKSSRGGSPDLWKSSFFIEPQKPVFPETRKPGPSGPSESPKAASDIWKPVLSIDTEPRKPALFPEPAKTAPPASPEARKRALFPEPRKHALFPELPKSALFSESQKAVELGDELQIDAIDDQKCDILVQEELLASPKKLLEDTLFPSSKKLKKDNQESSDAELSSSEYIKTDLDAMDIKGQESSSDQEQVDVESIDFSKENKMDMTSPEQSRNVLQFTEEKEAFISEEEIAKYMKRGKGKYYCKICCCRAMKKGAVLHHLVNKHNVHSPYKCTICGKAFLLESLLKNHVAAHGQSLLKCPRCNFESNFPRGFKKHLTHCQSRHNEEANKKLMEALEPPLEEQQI
Sequence of UniProt P41208 (P41208 whole entry, looked up): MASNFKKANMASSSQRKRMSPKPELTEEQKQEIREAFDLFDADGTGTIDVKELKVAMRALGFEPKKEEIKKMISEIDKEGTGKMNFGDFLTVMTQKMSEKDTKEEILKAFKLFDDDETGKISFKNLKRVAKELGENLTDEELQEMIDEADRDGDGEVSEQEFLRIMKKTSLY
Sequence of UniProt P12277 (P12277 whole entry, looked up): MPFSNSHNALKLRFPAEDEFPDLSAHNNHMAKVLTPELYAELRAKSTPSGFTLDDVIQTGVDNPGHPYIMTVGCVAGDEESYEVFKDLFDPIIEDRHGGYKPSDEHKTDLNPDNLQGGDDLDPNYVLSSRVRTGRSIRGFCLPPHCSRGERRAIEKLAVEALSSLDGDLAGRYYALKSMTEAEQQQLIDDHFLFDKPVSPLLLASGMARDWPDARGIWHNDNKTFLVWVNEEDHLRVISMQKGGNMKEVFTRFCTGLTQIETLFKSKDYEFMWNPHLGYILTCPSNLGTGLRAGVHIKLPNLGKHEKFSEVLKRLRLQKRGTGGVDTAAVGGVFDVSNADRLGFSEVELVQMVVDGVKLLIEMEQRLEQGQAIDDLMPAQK
Sequence of UniProt Q2TAC2 (Q2TAC2 whole entry, looked up): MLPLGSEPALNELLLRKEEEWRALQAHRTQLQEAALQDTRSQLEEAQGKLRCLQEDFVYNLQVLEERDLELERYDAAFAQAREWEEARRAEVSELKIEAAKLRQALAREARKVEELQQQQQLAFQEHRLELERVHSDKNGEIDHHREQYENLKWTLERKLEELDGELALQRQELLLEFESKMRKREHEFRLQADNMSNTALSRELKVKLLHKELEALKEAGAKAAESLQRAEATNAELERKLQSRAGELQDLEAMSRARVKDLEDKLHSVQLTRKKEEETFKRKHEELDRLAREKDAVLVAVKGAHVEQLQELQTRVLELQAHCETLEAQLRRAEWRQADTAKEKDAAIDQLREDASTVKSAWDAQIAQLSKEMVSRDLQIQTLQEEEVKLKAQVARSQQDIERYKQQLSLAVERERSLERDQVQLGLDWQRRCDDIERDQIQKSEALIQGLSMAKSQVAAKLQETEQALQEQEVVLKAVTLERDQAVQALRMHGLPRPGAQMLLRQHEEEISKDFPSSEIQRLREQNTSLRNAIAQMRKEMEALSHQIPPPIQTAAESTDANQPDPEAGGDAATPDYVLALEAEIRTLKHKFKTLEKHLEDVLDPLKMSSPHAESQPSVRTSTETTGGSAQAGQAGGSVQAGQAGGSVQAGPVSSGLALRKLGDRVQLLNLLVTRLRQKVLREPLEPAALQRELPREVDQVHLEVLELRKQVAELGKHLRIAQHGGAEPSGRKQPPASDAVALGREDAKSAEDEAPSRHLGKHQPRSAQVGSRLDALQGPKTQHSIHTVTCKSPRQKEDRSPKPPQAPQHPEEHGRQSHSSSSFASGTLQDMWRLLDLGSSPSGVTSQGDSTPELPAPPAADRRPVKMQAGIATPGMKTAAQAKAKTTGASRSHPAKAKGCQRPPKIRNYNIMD

Compound in the test: CCN(CC)Cc1ccc2cc(COC(=O)Nc3ccc(C(=O)NO)cc3)ccc2c1 [givinostat]
Put plainly: log2 fold change, soluble protein after heating vs DMSO (PISA); higher = thermal stabilisation; K562 cells, 10 uM, 30 min; active = over 0.2 and 3.5 SD of the protein, either way, in both replicates (recomputed). In short, it runs like this: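 Aliquots of K562 cells (2×10^6 cells/mL) treated with 10 μM compound for 30 min were heated for 3 min over 48°C-58°C. After pooling and extraction in PBS with 0.5% NP-40 at 4°C, soluble protein from a 21,000xg, 90 min spin was quantified by TMTpro 16plex LC-MS/MS with channel sums equalised. Thermal stability is expressed against control samples, from duplicates, as a log2 fold change.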
In the case of CCNB1 (UniProt P14635), the log2 fold change was 0.007. Regarding CLSPN (UniProt Q9HAW4), the log2 fold change is -0.032. Take CDK6 (UniProt Q00534): the log2 fold change is -0.019. For CCNK isoform 4 (UniProt O75909), the log2 fold change was 0.014. With C16orf58 (UniProt Q96GQ5), the log2 fold change is -0.012. With CDC25B isoform 4 (UniProt P30305), the log2 fold change was 0.032. With CPQ (UniProt Q9Y646), the log2 fold change was 0.011. The same measure for CCDC57 (UniProt Q2TAC2): 0.027; for C9orf72 (UniProt Q96LT7): -0.022. As for CASP3 (UniProt P42574), the log2 fold change is -0.029. Take CLASP2 isoform 3 (UniProt O75122): the log2 fold change was 0.013. Regarding CCM2 isoform 2 (UniProt Q9BSQ5), the log2 fold change was -0.003.

In the case of CCDC9 (UniProt Q9Y3X0), the log2 fold change is -0.069.

In the case of CETN2 (UniProt P41208), the log2 fold change is -0.034. In the case of CKB (UniProt P12277), the log2 fold change was -0.013. On to CKS1B (UniProt P61024), for which the log2 fold change was -0.034.

In the case of CDC42BPA isoform 6 (UniProt Q5VT25), the log2 fold change is 0.051. For the target COX20 isoform 2 (UniProt Q5RI15), the log2 fold change is -0.04.

Consider CHKA (UniProt P35790), for which the log2 fold change is 0.334 (active). Then CNOT1 (UniProt A5YKK6), with 0.044; and CHAMP1 (UniProt Q96JM3), with 0.032. The same measure for CHERP (UniProt Q8IWX8): 0.107.

The values are drawn from the supplement of paper PMC10849652.
